# Results from PubChem BioAssay (Tox21).
# Records with an inconclusive call do not appear. Calls of active or inactive are those of the source. Calls follow the shape of the dose curve; as a rule, active = well fitted curve in the direction sought with a large enough effect in the repeat runs; inconclusive = weak or mixed curves; inactive = no such curve, though single readings can be large; an effect the other way counts as inactive or inconclusive. Non-standard residues stand in square brackets, D forms with d. Residues, ends and D or L forms follow the SMILES beside them. pGlu = O=C1CC[C@@H](C(=O)O)N1
# Test: qHTS assay to identify small molecule antagonists of the androgen receptor (AR) signaling pathway - cell viability counter screen (AID 743033)
# Conditions: AR-bla HEK293 viability, CellTiter-Glo luminescence, 16 h; series mostly up to 58.5 µM; activity change, negative = cytotoxicity: at the top concentration
# % is scaled to controls: 0 for no effect and ±100 for the full control effect; potency is read from the fitted curve at half-maximal effect.
# Also: nearly all actives have a fitted effect of over 45% in size.
SMILES,"activity change, negative = cytotoxicity",Potency
C/C=C(/CC[C@@H](C)[C@H]1CC[C@H]2C3=CC[C@H]4[C@H](C)[C@@H](O)CC[C@]4(C)[C@H]3CC[C@]12C)C(C)C,-0.167% (inactive),
O=C(Nc1ccc(Br)cc1)c1cc(Br)c(Br)s1,,21.3 µM (active)
COc1ccccc1N1CCN(CCCC(=O)c2ccc(F)cc2)CC1,7.17% (inactive),
C[C@H](N)C(=O)N[C@@H](C)P(=O)(O)O,6.22% (inactive),
NC[C@@H]1O[C@H](O[C@H]2[C@@H](O)[C@H](O[C@@H]3[C@@H](O)[C@H](N)C[C@H](N)[C@H]3O[C@H]3O[C@H](CO)[C@@H](O)[C@H](O)[C@H]3N)O[C@@H]2CO)[C@H](N)[C@@H](O)[C@@H]1O,-6.79% (inactive),
O=P(O)(O)C(Sc1ccc(Cl)cc1)P(=O)(O)O,-7.74% (inactive),
CC[C@H](C)[C@H](NC(=O)[C@H](Cc1ccccc1)NC(=O)[C@H](C)NC(=O)[C@H](CC(=O)O)NC(=O)[C@H](CCCCN)NC(=O)[C@H](CO)NC(=O)[C@@H]1CCCN1C(=O)[C@@H]1CCC(=O)N1)C(=O)NCC(=O)N[C@@H](CC(C)C)C(=O)N[C@@H](CCSC)C(N)=O ([pGlu]PSKDAFIGLM-NH2),5.9% (inactive),
Cc1cccc(Nc2ncccc2C(=O)O)c1C,0.676% (inactive),
CCCCCC(O)/C=C/C=O (stereo unspecified),0.398% (inactive),
OCCO[C@@H]1[C@@H](O)[C@H](O)[C@@H](CO)O[C@@H]1O,5.26% (inactive),
N[C@H](CCC(=O)O)C(=O)O,-2.6% (inactive),
CC(O)CN(C)C (stereo unspecified),-1.24% (inactive),
Cc1ccc(C2(O)CCN(CCCC(=O)c3ccc(F)cc3)CC2)cc1,-7.51% (inactive),
CO[C@H]1O[C@@H]2O[C@@]3(C)CC[C@H]4[C@H](C)CC[C@@H]([C@H]1C)[C@@]24OO3,9.32% (inactive),
CC1=C(/C=C/C(C)=C/C=C/C(C)=C/C(=O)Oc2c(C)c(C)c3c(c2C)CC[C@@](C)(CCC[C@H](C)CCC[C@H](C)CCCC(C)C)O3)C(C)(C)CCC1,4.65% (inactive),
O=C(O)[C@@H](O)[C@H](O)[C@H](O)[C@@H](O)C(=O)O (tested in a mixture with another compound),0.699% (inactive),
O=C(Cn1c(=O)sc2ccc(Cl)cc21)N1CCN(CCO)CC1,6.6% (inactive),
NS(=O)(=O)c1cc2c(cc1Cl)NC(Cc1ccccc1)NS2(=O)=O (stereo unspecified),16.8% (inactive),
c1cnc2cc3c(cc2n1)[C@@H]1CNC[C@H]3C1,-25.5% (inactive),
NCCCC[C@H](NC(=O)[C@@H]1CCCN1C(=O)[C@@H]1CSSC[C@H](N)C(=O)N[C@@H](Cc2ccccc2)C(=O)N[C@@H](Cc2ccccc2)C(=O)N[C@@H](CCC(N)=O)C(=O)N[C@@H](CC(N)=O)C(=O)N1)C(=O)NCC(N)=O,-28.5% (inactive),
c1ccc2c(c1)Sc1ccccc1N2CCN1CCCC1,-7.09% (inactive),
O=C(O)C1CCCN1 (stereo unspecified),5.54% (inactive),
CCCCC(=O)OCC(=O)[C@]1(O)Cc2c(O)c3c(c(O)c2[C@@H](O[C@H]2C[C@H](NC(=O)C(F)(F)F)[C@H](O)[C@H](C)O2)C1)C(=O)c1c(OC)cccc1C3=O,2.92% (inactive),

# Test: qHTS assay to identify small molecule antagonists of the androgen receptor (AR) signaling pathway using the MDA cell line - cell viability counter screen (AID 743041)
# Conditions: MDA-kb2 viability, CellTiter-Fluor, 16 h, cells co-treated with R1881 androgen agonist; series mostly up to 70.3 µM; viability change, negative = cytotoxic: at the top concentration
# Summary of the method: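 Cells were plated at 3,000 per well and left 5 h. Compounds in DMSO were then pinned in, followed by R1881. After 16 h at 37C, CellTiter-Fluor fluorescence gave viability.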
SMILES,"viability change, negative = cytotoxic",Potency
CN[C@@H]1CCc2[nH]c3ccc(C(N)=O)cc3c2C1,3.16% (inactive),
FC(F)(F)C(F)(F)C(F)(F)C(F)(F)C(F)(F)C(F)(F)F,1.57% (inactive),
Nc1ncnc2c1ncn2CCOCP(=O)(O)O,-2.45% (inactive),
CCCCCCCCCCCCCCCC(=O)OC[C@@H](NC(=O)C(Cl)Cl)[C@H](O)c1ccc([N+](=O)[O-])cc1,-2.75% (inactive),
C/C(=C(\CCOC(=O)c1ccccc1)SS/C(CCOC(=O)c1ccccc1)=C(/C)N(C=O)Cc1cnc(C)nc1N)N(C=O)Cc1cnc(C)nc1N,-26.7% (inactive),
CCOc1cc(-c2nccc3cc(OC)c(OC)cc23)cc(OCC)c1OCC,-8.44% (inactive),
CCOC(=O)[C@H](CCc1ccccc1)N[C@@H](C)C(=O)N1CC2(C[C@H]1C(=O)O)SCCS2,0.424% (inactive),
CC(=O)N=c1sc(S(N)(=O)=O)nn1C,7.31% [at 32.5 µM] (inactive),
CN1[C@@H]2CCC[C@H]1CC(NC(=O)c1nn(C)c3ccccc13)C2 (stereo partly specified),11.4% (inactive),
O=C(O[C@H]1CN2CCC1CC2)N1CCc2ccccc2[C@@H]1c1ccccc1,12.7% (inactive),
CCC[C@@]1(CCc2ccccc2)CC(O)=C([C@H](CC)c2cccc(NS(=O)(=O)c3ccc(C(F)(F)F)cn3)c2)C(=O)O1,-0.53% (inactive),
COC1=C(C(=O)O)N2C(=O)[C@@H](NC(=O)[C@H](N)C3=CCC=CC3)[C@H]2SC1,0.582% (inactive),
CCCCc1cc2c(=O)c(C(=O)OC)c[nH]c2cc1OCc1ccccc1,0.192% (inactive),
CCCCCCCCCCCCCCCCCC(=O)[O][Al],-0.752% (inactive),
CCNC(=O)[C@@H]1CCCN1C(=O)[C@H](CCCN=C(N)N)NC(=O)[C@H](CC(C)C)NC(=O)[C@@H](Cc1c[nH]c2ccccc12)NC(=O)[C@H](Cc1ccc(O)cc1)NC(=O)[C@H](CO)NC(=O)[C@H](Cc1c[nH]c2ccccc12)NC(=O)[C@H](Cc1cnc[nH]1)NC(=O)[C@@H]1CCC(=O)N1,,11.9 µM (active)
C/C=C(/CC[C@@H](C)[C@H]1CC[C@H]2C3=CC[C@H]4[C@H](C)[C@@H](O)CC[C@]4(C)[C@H]3CC[C@]12C)C(C)C,5.42% (inactive),
O=C(Nc1ccc(Br)cc1)c1cc(Br)c(Br)s1,1.13% (inactive),
COc1ccccc1N1CCN(CCCC(=O)c2ccc(F)cc2)CC1,-19.5% (inactive),
C[C@H](N)C(=O)N[C@@H](C)P(=O)(O)O,-13.5% (inactive),

SMILES,"viability change, negative = cytotoxic",Potency
NC[C@@H]1O[C@H](O[C@H]2[C@@H](O)[C@H](O[C@@H]3[C@@H](O)[C@H](N)C[C@H](N)[C@H]3O[C@H]3O[C@H](CO)[C@@H](O)[C@H](O)[C@H]3N)O[C@@H]2CO)[C@H](N)[C@@H](O)[C@@H]1O,-11% (inactive),
O=P(O)(O)C(Sc1ccc(Cl)cc1)P(=O)(O)O,-14.8% (inactive),
CC[C@H](C)[C@H](NC(=O)[C@H](Cc1ccccc1)NC(=O)[C@H](C)NC(=O)[C@H](CC(=O)O)NC(=O)[C@H](CCCCN)NC(=O)[C@H](CO)NC(=O)[C@@H]1CCCN1C(=O)[C@@H]1CCC(=O)N1)C(=O)NCC(=O)N[C@@H](CC(C)C)C(=O)N[C@@H](CCSC)C(N)=O ([pGlu]PSKDAFIGLM-NH2),17.2% (inactive),
Cc1cccc(Nc2ncccc2C(=O)O)c1C,1.38% (inactive),
CCCCCC(O)/C=C/C=O (stereo unspecified),0.63% (inactive),
OCCO[C@@H]1[C@@H](O)[C@H](O)[C@@H](CO)O[C@@H]1O,2.08% (inactive),
N[C@H](CCC(=O)O)C(=O)O,12.7% (inactive),
CC(O)CN(C)C (stereo unspecified),0.178% (inactive),
Cc1ccc(C2(O)CCN(CCCC(=O)c3ccc(F)cc3)CC2)cc1,-9.03% (inactive),
CO[C@H]1O[C@@H]2O[C@@]3(C)CC[C@H]4[C@H](C)CC[C@@H]([C@H]1C)[C@@]24OO3,-0.479% (inactive),
CC1=C(/C=C/C(C)=C/C=C/C(C)=C/C(=O)Oc2c(C)c(C)c3c(c2C)CC[C@@](C)(CCC[C@H](C)CCC[C@H](C)CCCC(C)C)O3)C(C)(C)CCC1,7.3% (inactive),
O=C(O)[C@@H](O)[C@H](O)[C@H](O)[C@@H](O)C(=O)O (tested in a mixture with another compound),-9.75% (inactive),
O=C(Cn1c(=O)sc2ccc(Cl)cc21)N1CCN(CCO)CC1,4.56% (inactive),
NS(=O)(=O)c1cc2c(cc1Cl)NC(Cc1ccccc1)NS2(=O)=O (stereo unspecified),0.14% (inactive),
c1cnc2cc3c(cc2n1)[C@@H]1CNC[C@H]3C1,-6.16% (inactive),
NCCCC[C@H](NC(=O)[C@@H]1CCCN1C(=O)[C@@H]1CSSC[C@H](N)C(=O)N[C@@H](Cc2ccccc2)C(=O)N[C@@H](Cc2ccccc2)C(=O)N[C@@H](CCC(N)=O)C(=O)N[C@@H](CC(N)=O)C(=O)N1)C(=O)NCC(N)=O,-4.94% (inactive),
c1ccc2c(c1)Sc1ccccc1N2CCN1CCCC1,-19.1% (inactive),
O=C(O)C1CCCN1 (stereo unspecified),2.76% (inactive),
CCCCC(=O)OCC(=O)[C@]1(O)Cc2c(O)c3c(c(O)c2[C@@H](O[C@H]2C[C@H](NC(=O)C(F)(F)F)[C@H](O)[C@H](C)O2)C1)C(=O)c1c(OC)cccc1C3=O,-7.68% (inactive),
